# In all, about 68,000 sequences were measured (“fluorescence intensity (a.u.)”: median about 9,100, highest 2% from about 16,000 on). Many of the other results were omitted from the sample, so the highest values are more common in it than they were.
# Molecular target: OsWRKY34 (Oryza sativa, UniProt Q0JBA9 1-250)
# Experiment: protein-binding microarray (RPBM); PBS, 2% BSA, 51.3 ng/ul salmon testes DNA, 50 uM zinc acetate, 200 nM TF, 25 C, 1 h; high values mean tight binding
# Details: protein: recombinant; tags: N-terminal polyhistidine and DsRed monomer fusion (pET32a); label: CyDye5-dUTP incorporated in the synthesized complementary strand; 3' TTTTT single-stranded linker to array surface; dsDNA, one strand shown
# Method in brief: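 For the binding signal, per-feature fluorescence intensity was read in arbitrary units on an Axon 4000B scanner. Before scanning, a 2% BSA-blocked custom Agilent array made double-stranded with Cy5-dUTP was washed after 1 h at 25 °C with 200 nM protein and 50 µM zinc acetate. The proteins were Ni–NTA-purified transcription factors with N-terminal polyhistidine and DsRed fusions, expressed in E. coli BL21-CodonPlus.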
# Chain of OsWRKY34 (Q0JBA9 entry or part of it): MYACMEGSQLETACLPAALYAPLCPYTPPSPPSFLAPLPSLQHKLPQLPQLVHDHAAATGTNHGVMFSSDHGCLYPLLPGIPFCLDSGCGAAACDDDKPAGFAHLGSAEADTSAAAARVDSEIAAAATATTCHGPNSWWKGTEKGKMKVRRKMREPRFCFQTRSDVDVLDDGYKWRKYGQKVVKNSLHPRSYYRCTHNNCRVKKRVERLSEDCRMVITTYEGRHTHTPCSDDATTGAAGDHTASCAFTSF
row,Sequence,binding signal
1,GGCTTTTGGTTTCTTGGTGGTTGTGGATTTTTTTTTTTTGCGGAGTCACCTAGTGCAG,12300 fluorescence intensity (a.u.)
2,TCTCTTTCTCTCGCTTTCTTTTTGCATAGTTTTCTTCATGCGGAGTCACCTAGTGCAG,8700 fluorescence intensity (a.u.)
3,ACATAACACCACTTGATACTATTTCTCTTAATTAATTACTCGGAGTCACCTAGTGCAG,9670 fluorescence intensity (a.u.)
4,ACCCGCACACCGTCCCGTGCCAGCTGCCTCGCCACCGTTCCGGAGTCACCTAGTGCAG,11900 fluorescence intensity (a.u.)
5,ACATAACCCCGTCATCTCGGCGACCCTCTCTCGTGGTCGCCGGAGTCACCTAGTGCAG,8540 fluorescence intensity (a.u.)
6,CTTACTCTCTCCGTCTCTAAATATTTGACGCCGTTGACTTCGGAGTCACCTAGTGCAG,12900 fluorescence intensity (a.u.)
7,TGTGCCAGTTGTTAGTCATGATCTTCCTGATGTGTCATCCCGGAGTCACCTAGTGCAG,8080 fluorescence intensity (a.u.)
8,GATGTGAATCACCCTTTGCTTTGCTGAATCTACTCCTACACGGAGTCACCTAGTGCAG,10600 fluorescence intensity (a.u.)
9,ACCTGTAAACTACCGTTGGATAAAAAATAAACGTATGAGACGGAGTCACCTAGTGCAG,63600 fluorescence intensity (a.u.)
10,GGCGGAGGGAGGGAGGGGAAGTCGGTGGTGAGGTGGCGTGCGGAGTCACCTAGTGCAG,12900 fluorescence intensity (a.u.)
11,CGCACACCACCGCCTACGTAGTAGCTCTGATCGGCGCTGTCGGAGTCACCTAGTGCAG,8250 fluorescence intensity (a.u.)
12,TTTTTGTCTTATTGTTTTGTTTATTTTATTTCAGTTTATTCGGAGTCACCTAGTGCAG,9760 fluorescence intensity (a.u.)
13,GTACATGCATTATCCATATCTCTAAATTTAGCAATCACTTCGGAGTCACCTAGTGCAG,9480 fluorescence intensity (a.u.)
14,TATTCTGTTGTATTATGATATTATATATATTTTTCTTCGACGGAGTCACCTAGTGCAG,8980 fluorescence intensity (a.u.)
15,TTTGATCTTGTGGTGGTTTGGGTGATCGGTGGCGATGGGGCGGAGTCACCTAGTGCAG,11000 fluorescence intensity (a.u.)
16,AGCGCGTCGCTTTCTTTCTTTCTTTCAGTTTTTTTTTTCCCGGAGTCACCTAGTGCAG,10500 fluorescence intensity (a.u.)
17,CCGACTGCTCAATCACCACCGGTCTGACCGGCTACCAGAGCGGAGTCACCTAGTGCAG,17200 fluorescence intensity (a.u.)
18,CCGCCGCCGCCTCCTGCTCCTTCGACCTGCCCCGGCCCCGCGGAGTCACCTAGTGCAG,8870 fluorescence intensity (a.u.)
19,GAGGAGAGAGAGAGAGAGTGGTGGTGGTGGTGGTGAGATGCGGAGTCACCTAGTGCAG,8460 fluorescence intensity (a.u.)
20,CGATGACAAGTTGACGCACCTTGGGTGTACTTTTTCCTTCCGGAGTCACCTAGTGCAG,8280 fluorescence intensity (a.u.)
21,TCATGGATTATCTCTTTAATGTATAACGCCGTTGACTTTTCGGAGTCACCTAGTGCAG,14300 fluorescence intensity (a.u.)
22,TCGCCGCTTTCCCTTTCTCCCCTGCGCTCTCACGTCAAACCGGAGTCACCTAGTGCAG,8970 fluorescence intensity (a.u.)

row,Sequence,binding signal
1,CCTCCCTCACCGTCTTCCGCCTCGCCATCTCCAGCTCCGACGGAGTCACCTAGTGCAG,10100 fluorescence intensity (a.u.)
2,ATAAAATAGTTGACTGGCTATCTTCTACTCCACTTGGTATCGGAGTCACCTAGTGCAG,8860 fluorescence intensity (a.u.)
3,TTATAAGATGTTTTGACTTTGGTCAAAGTCAAACTATTTCCGGAGTCACCTAGTGCAG,16600 fluorescence intensity (a.u.)
4,TATGTGTTTTTTGCCGATTAAATTATTACGGGATATATAACGGAGTCACCTAGTGCAG,9680 fluorescence intensity (a.u.)
5,GCTTTTGGCTGTGGTGGGTGCTTGTGGGTGGAGAGAGAGACGGAGTCACCTAGTGCAG,19300 fluorescence intensity (a.u.)
6,TTTGGGTGGTGGCAGTTGACAGAAGAGAGTGAGCACACAGCGGAGTCACCTAGTGCAG,8270 fluorescence intensity (a.u.)
7,GCCATCAAGCTACGCCATTCAGCATTGCAACGACGACGTCCGGAGTCACCTAGTGCAG,64300 fluorescence intensity (a.u.)
8,TGTTTGACACCATTGACTTTTTAGTATGTGTTTGACCATTCGGAGTCACCTAGTGCAG,13200 fluorescence intensity (a.u.)
9,TTTTTTTCAATTCGTTTTTTTTTCATTTTTCATCGTCTTTCGGAGTCACCTAGTGCAG,8400 fluorescence intensity (a.u.)
10,CTGGTTGGTAGGTACTTGCTTGATTAGATTGGGTTTGGTTCGGAGTCACCTAGTGCAG,11500 fluorescence intensity (a.u.)
11,TTTTATAATATGTTATTGTAGCAGTTTTTGTGAGCTATTACGGAGTCACCTAGTGCAG,8100 fluorescence intensity (a.u.)
12,ATATGTCTGACTTGTACTTTTATGTTATTTTTCCTCTAATCGGAGTCACCTAGTGCAG,13900 fluorescence intensity (a.u.)
13,ACTCTTTACTCTTTCTTTTCTTCTTTCTTTTTTGGCGGGGCGGAGTCACCTAGTGCAG,21200 fluorescence intensity (a.u.)
14,CCTCATCACAAAATGTTTGACGCTGTTGACTTTTTTAAAACGGAGTCACCTAGTGCAG,15900 fluorescence intensity (a.u.)
15,GAAGTGAATAGTAGAGGGTTTTGATGGGTTGGGAAGAGAACGGAGTCACCTAGTGCAG,11200 fluorescence intensity (a.u.)
16,AATGATTACAACCTACCTCTTCTCAGCGGGGTGTCCATTACGGAGTCACCTAGTGCAG,8260 fluorescence intensity (a.u.)
17,CATGGAGGGAGGGAGGGAGGCGGAAGCGGAGGCGTGGGAGCGGAGTCACCTAGTGCAG,9980 fluorescence intensity (a.u.)
18,ATTCGAGATCAGCTTTCTCTTCTATTTTGCTACTAGTTCTCGGAGTCACCTAGTGCAG,13000 fluorescence intensity (a.u.)
19,CTCCGACGACCCCACCGTGCCCACCCCGACCGCCGTCTCGCGGAGTCACCTAGTGCAG,9650 fluorescence intensity (a.u.)
20,TAATGTATGACGCCGTTGACTTTTTGATTAACGTTTGACCCGGAGTCACCTAGTGCAG,34800 fluorescence intensity (a.u.)
21,CACCGTTAACTTTTTATTACGTATTTGACCATTTGTCTTACGGAGTCACCTAGTGCAG,10200 fluorescence intensity (a.u.)
